Mm-Cpn inhibitor: inhibitors of Methanococcus maripaludis chaperonin TRiC (MmCpn); purified Mm-Cpn ATPase, ADP Transcreener TR-FRET; Potency, µM (titrated, usually from 76.9 µM), hits mostly inhibitors; 0.031% of 330,000 active; AID 504842; further: nearly all actives have a fitted effect of over 80% in size
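ATPase turnover read by TR-FRET ADP competition (Eu cryptate antibody/ADP-d2, 665/590 nm): 10uM ATP final, 25nM Mm-CPN final, 30 min 37degC after 10-min compound preincubation, pH 7.4 Tris/KCl/MgCl2/DTT buffer.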
Sfp inh: inhibitors of Bacillus subtilis Sfp phosphopantetheinyl transferase; Biochemical Sfp PPTase activity, qHTS; Potency, µM, usual class: inhibitors; 3.5% of 310,000 active; AID 1490;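 further: the enzyme is Sfp with the accession as filed and its product quenches rhodamine fluorescence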
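Sfp 15 nM + cpd, 15 min RT; start w/ rhodamine-CoA 5 uM, BHQ-2-YbbR 12.5 uM (final); 50 mM Hepes pH 7.6, 10 mM MgCl2, 0.01% NP-40, 0.01% BSA; read 525/598 nm at 0 and 30 min.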
PLK1 PBD inh: inhibitors of human PLK1 polo-box domain binding; P53350; Plk1 PBD binding of FITC phosphopeptide, fluorescence polarization; Potency, µM, actives largely listed as inhibitors; 2.8% of 360,000 active; AID 720504; further: series mostly up to about 57 µM; nearly all actives have a fitted effect of over 65% in size
Target sequence (P53350 whole entry, looked up, the tested form may be a part): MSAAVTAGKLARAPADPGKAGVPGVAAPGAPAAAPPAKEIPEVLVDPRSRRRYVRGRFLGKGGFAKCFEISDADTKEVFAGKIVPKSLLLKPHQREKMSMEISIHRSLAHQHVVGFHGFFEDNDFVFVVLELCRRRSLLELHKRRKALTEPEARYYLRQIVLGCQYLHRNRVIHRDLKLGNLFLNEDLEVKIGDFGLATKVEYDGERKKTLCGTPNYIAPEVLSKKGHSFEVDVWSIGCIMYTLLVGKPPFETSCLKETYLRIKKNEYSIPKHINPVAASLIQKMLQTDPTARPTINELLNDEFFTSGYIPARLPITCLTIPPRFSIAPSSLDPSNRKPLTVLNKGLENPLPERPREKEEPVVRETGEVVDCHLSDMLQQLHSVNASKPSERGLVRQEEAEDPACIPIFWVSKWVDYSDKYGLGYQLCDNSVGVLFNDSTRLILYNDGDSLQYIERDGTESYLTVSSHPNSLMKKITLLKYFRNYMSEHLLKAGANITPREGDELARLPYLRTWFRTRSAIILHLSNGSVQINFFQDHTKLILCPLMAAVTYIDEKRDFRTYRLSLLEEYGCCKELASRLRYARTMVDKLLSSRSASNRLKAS
VDR inhibitor: inhibitors of human vitamin D receptor | P11473 | VDR-SRC2-3 peptide fluorescence polarization, 2 h | 0.93% of 400,000 active | AID 504847 | Potency, µM, hits mostly inhibitors
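The screen uses fluorescence polarization to detect compounds that interfere with recruitment of the SRC2-3 coactivator peptide to VDR; plates are read after 2 h at room temperature.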
CCT chaperon mod: changes cytosolic chaperonin activity; 0.3% of 360,000 active; purified chaperonin ATPase assay, HTRF ADP detection, 30 min; activity change, % (test concentration not listed), hits read low; in the data active means activity change below about -30%
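We incubate TRiC, 40 or 20 nM final, with library compounds at 76 uM and 10 uM ATP for 30 min at 37 °C. ADP formed is detected with Transcreener HTRF reagents after 30 min at room temperature.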
G9a inh: blocks human histone lysine methyltransferase G9a | Q96KQ7 | G9a H3K9 monomethylation, AlphaScreen, 2 h | Potency, µM (doses to about 102 µM), hits mostly inhibitors | 8.8% of 350,000 active; further: nearly all actives have a fitted effect of over 75% in size
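G9a (20 nM) was preincubated 15 min with compound, then reacted 2 h at room temperature with 500 nM biotin-H3K9 peptide and 20 µM SAM. Monomethyl-H3K9 detected by AlphaScreen using anti-H3K9me1 antibody.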
Hits are given with their value; n = inactive; u = inconclusive; x = not tested or not shown; [ ] = dose if it differs, or a comment. A selection: hits, their analogues and other compounds. The true share with any hit is near 10%. Unless noted, the call rests on the fitted dose curve; in most records, active means well fitted curve in the direction sought with a large enough effect; inconclusive means small, poorly fitted or top-dose-only effect, or another doubt; inactive means no such curve, though single readings can be large; an effect the other way counts as inactive or inconclusive.

SMILES	Mm-Cpn inhibitor	Sfp inh	PLK1 PBD inh	VDR inhibitor	CCT chaperon mod	G9a inh
COC(=O)n1c(=O)oc2ccccc21	n	n	n	n	n	n
CC(C)c1ccc2c(c1)NC(c1ccc(F)cc1)=NC(c1cccs1)=N2	x	x	x	n	x	8.9µM
Oc1ccc(C2=CSC3=NCCN23)cc1O	n	89.1µM	n	n	n	n[0.501 µM]
Cc1cccc(-n2c3c(cc(-c4nc(-c5ccc(Cl)cc5)cs4)c2=O)C(=O)CC(C)(C)C3)c1	x	x	x	n	x	n
O=C(CN1CCCc2ccccc21)Nc1cccc(S(=O)(=O)N2CCCC2)c1	x	x	n	x	n	x
COc1ccc(C(=O)Oc2cc(/C=N/NC(N)=S)ccc2OC)cc1	n	n	n	n	n	n
CC(/C=N/n1c(-c2ccncc2)n[nH]c1=S)=C\c1ccco1	n	n	n	n	n	x
CCOC(=O)c1c(NC(=O)c2cc(-c3cccc(OC)c3)on2)sc2c1CCCC2	x	x	x	79.4µM	x	8.91µM
CC(=O)N1C(=O)/C(=C2\SC(=S)N(c3c(C)n(C)n(-c4ccccc4)c3=O)C2=O)c2ccccc21	n	n	n	u	n	3.98µM
COc1ccc(Br)cc1CN1CCN(C(=O)c2ccc(F)cc2)CC1	n	u	n	n	n	11µM
O=Cc1ccc(-c2nc3ccccc3s2)o1	n	n	n	n	n	n
Cn1cccc1Cc1nnc(SCC(=O)Nc2ccc3c(c2)OCO3)n1CCc1ccccc1	n	n	u	n	n	40µM
CN(C)CCN1C(=O)C(=O)/C(=C(/O)c2ccc3c(c2)OCCO3)C1c1ccccn1 (configuration not stated)	n	u	n	n	n	31.6µM
COc1ccc(/C=C2\Sc3ccc(C(=O)N4CCCC4)cc3N(C)C2=O)cc1OC	n	n	u	n	n	45µM
CCc1ccccc1N1C(=O)N(Cc2ccc(C#N)cc2)c2ccccc2S1(=O)=O	x	x	x	n	x	n
COc1ccc(Br)cc1CN1CCN(Cc2c[nH]c3ccccc23)CC1	n	u	n	n	n	8.9µM
COc1cccc(CNc2ccc([N+](=O)[O-])cc2C)c1	n	n	n	n	n	x
CCC(=O)Nc1cc(=O)[nH]c2nc(-c3ccc(Cl)cc3)nn12	n	n	21µM	u	n	n
CCOC(=O)c1ccc2nc3c(cc2c1)CCS3	n	n	n	n	n	n
Cc1cc(C)cc(OCC(=O)Nc2nc(-c3ccccn3)cs2)c1	u	x	u	n	n	22.4µM
O=c1cc(O)n(C2CCCCCC2)c(=O)[nH]1	n	n	n	u	n	u
CN(C)c1ccc(C(CNC(=O)c2ccccc2F)N2CCc3ccccc32)cc1 (configuration not stated)	x	x	x	n	x	u
CCOC(=O)/C(=C\Nc1ccccc1C(F)(F)F)Sc1ncc(C(F)(F)F)cc1Cl	n	n	n	n	n	n[12.7 µM]
O=C(c1ccco1)N(CCC(c1ccccc1)c1ccco1)Cc1ccccc1 (configuration not stated)	n	50.1µM	u	n	n	u
O=C(O)c1ccc(-c2ccccc2C(F)(F)F)s1	x	n	x	126µM	x	u
SMILES	Mm-Cpn inhibitor	Sfp inh	PLK1 PBD inh	VDR inhibitor	CCT chaperon mod	G9a inh
Cn1c(=O)n(C)c2cc(/C=C3/NC(=O)N(Cc4ccccc4)C3=O)ccc21	n	n	n	n	n	n
CC1CCN(S(=O)(=O)c2ccc3nc(NCc4ccc(N(C)C)cc4)ccc3c2)CC1	x	x	x	n	x	10µM
CCC(C)[C@H](NC(=O)N1CC(=O)Nc2ccccc21)C(=O)N[C@@H](C(=O)O)c1ccccc1 (some centres not stated)	n	n	u	n	n	79.4µM
CCCCN(C)CCCNC(=O)Cn1ncc2c3ccccc3n(Cc3cc(C)ccc3C)c2c1=O	x	x	x	n	x	n
Cc1cc(-c2n[nH]c(=S)n2/N=C/c2sccc2C)n[nH]1	n	u	n	n	n	1.26µM
O=C1c2ccccc2C(Nc2ccc(S(=O)(=O)N3CCCCC3)cc2)N1Cc1ccco1 (configuration not stated)	n	39.8µM	n	u	n	u
CC1(C)CC1C(=O)Nc1ccc([N+](=O)[O-])cc1Br (configuration not stated)	n	n	n	n	n	n
O=c1c(N2CCc3ccccc3C2)csc2ccc(Cl)cc12	x	x	x	n	x	n
CCCn1nc(C(=O)NNC(=O)CCCOc2ccc(OC)cc2)c2ccccc2c1=O	n	x	n	n	-76	n[12.7 µM]

Screens deposited in PubChem BioAssay by National Center for Advancing Translational Sciences (NCATS).
